Source: PubChem BioAssay
Only a sample is shown.
aSyn 5UTR act = Activators working through SNCA 5'UTR binding (MLPCN). alpha-synuclein 5'UTR reporter, activators screen. activity score, % (tested at 7.5 µM), hits read low. hit rate 7.1% among 300,000; in the data active means activity score below about -60%
The depositor's hits bear a star.

SMILES	aSyn 5UTR act
CCOC(=O)c1ccc(N2Cc3ccccc3C2=N)cc1	-77.8*
O=C(C1=NNCC1c1ccccc1)C1OC1c1ccccc1 (centres undefined)	-83.5*
Cc1ccc2nc(NC(=O)CSc3nc4ccccc4o3)sc2c1	-143.5*
CCCC(=O)Nc1ccc(C(=O)/C=C/c2ccc(SC)cc2)cc1	-70.3*
c1ccc2c(c1)CC/C2=N/Nc1nc2ccccc2[nH]1	-174.3*
O=[N+]([O-])c1ccc(-c2cn3ccccc3n2)cc1	-147.8*
N#C/C(=C\c1ccc(OCC(N)=O)cc1)c1ccccc1	-153.9*
COc1ccc(C(=O)CC(=O)c2ccccc2O)cc1	-218.0*
CC(=O)c1ccc(NC(=O)Nc2ccc(Cl)cc2)cc1	-192.6*
COC(=O)c1c(C)[nH]c(C(=O)CSc2ccc(Cl)cc2)c1C	-133.5*
O=C(c1cc(-c2cccs2)on1)N1CCOCC1	-169.3*
COC(=O)/C=C/c1ccccc1S(=O)(=O)N(Cc1ccccc1)Cc1ccco1	89.4
CN(C)/C=C/C(=O)/C=C/c1ccc(Cl)cc1	-180.2*
CCC(=O)Nc1cccc(-c2nc3ccc(C)cc3o2)c1	-74.8*
Oc1c(N=NC(=S)Nc2ccccc2F)c2ccccc2n1Cc1ccccc1Cl	86.8
Cc1ccc2oc(-c3ccc(NC(=O)CC(C)C)cc3)nc2c1	-76.6*
O=C(Nc1ccc(-c2nc3ccccc3o2)cc1)c1ccc2c(c1)OCO2	-65.8*
N/C(=N\OC(=O)Cc1ccccc1)c1ccccc1Cl	-143.5*
CC1CN(C(=O)c2cccc(COc3ccccc3Cl)c2)CC(C)O1 (centres undefined)	-144.9*
CC(C)c1ccc(-c2nnn(CCC(=O)O)n2)cc1	118.0
C#CCSc1ncc(-c2ccccc2)cn1	-100.6*
CCOC(=O)c1sc(-c2ccc(OC)cc2)cc1N	-158.4*
CCCC(=O)Nc1nc(-c2ccc(Cl)s2)cs1	-114.1*
COCCn1c(C)cc(C(=O)COC(=O)c2ccccc2Br)c1C	54.7
Cc1ccc(/C=N/c2sc3c(c2C#N)CCC3)s1	-145.9*
SMILES	aSyn 5UTR act
O=C(NN=C1CCCC1)c1ccn[nH]1	-76.5*
CCOC(=O)c1ccc(-c2ccc(/C=C(\C#N)C(=O)NCC3CCCO3)o2)cc1 (centres undefined)	-84.9*
Cc1c(Cl)ccc2c(C(=O)NC(C)c3ccncc3)cc(-c3ccncc3)nc12 (centres undefined)	-67.3*
Cc1cccc(NC(=O)Nc2ccc(Cl)cc2)n1	-99.1*
COc1cc(/C=N/NC(=O)CC2(C)OCCCO2)ccc1OCc1ccccc1	-65.0*
Cc1cc(C(=O)COC(=O)c2cccn2C)c(C)n1Cc1ccco1	76.9
CCC(=O)Nc1ccc2oc(-c3cccnc3)nc2c1	-100.8*
O=C(Nc1nc(-c2ccc(-c3ccccc3)cc2)cs1)C1CCCO1 (centres undefined)	-64.8*
CC(=O)c1cc(C#N)c(SCC(=O)OC(C)(C)C)nc1C	-115.6*
O=C(Nc1ccc(F)cc1)c1ccc2nc[nH]c2c1	-81.5*
COc1cccc(C(=O)Nc2cccc(-c3ccc(N4CCOCC4)nn3)c2)c1	-72.2*
Cc1cc(C(=O)CSc2nnnn2C)c(C)n1C1CC1	-68.6*
CC1=Nc2ccccc2N=C(N)C1c1ccccc1 (centres undefined)	-123.9*
COc1ccc2[nH]c3c(NCCC4=CCCCC4)ncnc3c2c1	-194.8*
COc1cc(OC)cc(-c2nc3ccccc3s2)c1	-286.3*
c1ccc2sc(NCC3CCCO3)nc2c1 (centres undefined)	-151.5*
CC(=O)c1sc(NC(=O)c2ccc3c(c2)OCO3)nc1C	-135.6*
Cn1c(-c2ccc(F)cc2)cnc1NCc1ccccc1F	-66.1*
Cn1c(SCc2ccccc2Cl)nnc1-c1cnccn1	-92.5*
C(=N\Nc1nc2ccccc2[nH]1)/c1ccccn1	111.7
COc1ccc(-c2csc(Nc3ccccn3)n2)cc1OC	-169.5*
Cc1nc2cc(-c3ccc(Cl)cc3)nn2c(C)c1CCC(=O)NC(C)c1ccc2c(c1)OCCO2 (centres undefined)	73.8
O=C(CCCOc1ccccc1)Nc1nc2ccccc2[nH]1	-114.7*
COc1ccc(-c2cnn3c4c(c(C)nc23)CCN4C(C)C)cc1OC	-69.9*
NNC(=O)c1cccc(COc2ccc3c(c2)CCC3)c1	70.6
SMILES	aSyn 5UTR act
O=[N+]([O-])c1cc(Cl)cc2c1nc(NCCO)c1ccccc12	-206.7*
CCCC(C)C(=O)Nc1nc(C)c(-c2csc(Nc3cc(OC)ccc3OC)n2)s1 (centres undefined)	60.2
COc1ccc(-c2cc(C(=O)NC3CCCC3)no2)cc1	-120.5*
Cc1ccc(COc2ccc3c(c2)OCO3)cc1	-114.0*
O=C(COCc1cc(-c2ccc3c(c2)OCO3)on1)N1CCCCC1	-90.0*
CC(=O)c1ccc(NC(=O)CNCc2cccs2)cc1	-134.0*
O=C(CSc1nnc2ccccn12)Nc1ncc(Cl)cc1Cl	-78.2*
COc1ccccc1OCc1ccc(C(=O)Nc2ccccc2F)cc1	-74.9*
O=C(Nc1ccc2c(c1)OCCO2)c1cccc(S(=O)(=O)N2CCOCC2)c1	-87.8*
O=C1CC(c2ccco2)CC(O)=C1C=Nc1cc(Cl)ccc1O (centres undefined)	-143.5*
Cc1ccc(C(=O)O/N=C(\N)c2ccc(Br)cc2)cc1	-215.0*
O=C(Nc1ccc(F)c(Cl)c1)N1CCCCCC1	-75.5*
COc1ccc2cc[nH]c2c1	70.8
O=C(/C=C/c1ccc2c(c1)OCO2)N1CCCCC1	-132.4*
Clc1ccccc1-c1nnc(-c2cccs2)o1	-215.4*
N#CC1=C(SCC(=O)c2ccc(Cl)cc2)NC2=C(C(=O)CCC2)C1c1ccco1 (centres undefined)	-173.1*
CC(C)(C)C(=O)NC(=S)Nc1cccc(C(=O)O)c1	-160.7*
COc1ccc(-c2cc(C(=O)Nc3cccc(C(C)=O)c3)no2)cc1	-76.1*
Cc1ccc(-c2nc3ccccc3n2C)o1	-154.6*
COc1ccc(C(=O)Nc2cc(C)on2)c(OC)c1	-141.2*
COc1ccc(C(=O)c2ccc(CC#N)s2)cc1	-150.2*
O=C(NC(=S)Nc1ccc(CN2CCCCC2)cc1)c1cccc(OCc2ccccc2)c1	-64.6*
Cc1csc(NC(=O)c2cccn2C)n1	-128.0*
c1ccc(-c2cn(CC3CCCCC3)nn2)cc1	-200.0*
CC(C)CCNC(=S)Nc1ccc([N+](=O)[O-])cc1	-63.1*
SMILES	aSyn 5UTR act
CC(C)(C)c1ccc(-c2nc(C#N)c(NCc3ccncc3)o2)cc1	-106.6*
CCOC(=O)c1cc(-c2ccc(C)cc2)nc2nc(SC)[nH]c(=O)c12	49.3
Cc1occc1C(=O)N/N=C/c1ccc(OCc2ccccc2)cc1	-137.7*
O=C(NCCNc1ccccc1[N+](=O)[O-])c1cc(F)c(F)cc1Cl	-92.6*
Cn1c(=O)c(C(=O)c2ccc(S(C)(=O)=O)c(Cl)c2Cl)c(O)c2ccccc21	-84.5*
CCCNC(=O)C(=O)Nc1ccc(N(C)C)cc1	-126.4*
O=C(CCN1C(=O)c2cccc3cccc(c23)C1=O)N1CCOCC1	-101.8*
O=C(Nc1cccc(Cl)c1)NC1CCCCC1	-120.6*
CCN(/C=N/c1sc2c(c1C#N)CCCCC2)CC	-141.6*
